Screening results from PubChem BioAssay.
Myeloid diff 2: induction of myeloid progenitor differentiation, primary screen, cell-based, flow cytometry, MLPCN library | calls only at 10 µM | 360,000 compounds, 1% hits | ER-HoxA9 myeloid progenitors, lysozyme-GFP differentiation;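 active = normalized GFP-positive differentiation at or above the plate's own cutoff, the solvent-only control mean plus 3 SD; inconclusive = no clear call, values can overlap the other calls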;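 note: cells exposed to compound for four days before flow analysis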
NOD2-RIPK2 inh: NOD2-RIPK2 binding disruptors in cells, primary screen, fluorescence, CHO cells, BLA complementation; CCF4 ratio; Receptor-interacting serine/threonine-protein kinase 2 (Homo sapiens), O43353; inhibition, % at 4.98 µM; AID 624267, 2012; 360,000 compounds, 0.38% hits; in the data active = inhibition above about 21%;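 note: 0% = vehicle only and 100% = reference blocker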
TLR9-MyD88 block: inhibitors of TLR9-MyD88 association in cells, primary screen, cell-based, CHO, BLA complementation, fluorescence; CCF4 FRET ratio; inhibition, % at 4.98 µM; 340,000 compounds, 0.21% hits;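 active = inhibition above the mean over all tested compounds plus 3 SD, cut at about 21% in these data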;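 note: 0% = DMSO only wells and 100% = clavulanate BLA inhibitor control wells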
TLR4 MyD88 comp: inhibitors of TLR4-MyD88 association in cells, primary screen, cell-based, HeLa CL3-4, BLA complementation, FRET ratio. HeLa CL3-4 TLR4/MyD88 BLA complementation. inhibition, % at 8.4 µM. 200,000 compounds, 0.18% hits. AID 861, 2007; in the data active = inhibition above about 25%;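 note: 0% = vehicle and 100% = reference inhibitor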
* marks the source's active call; other numbers are inactive results; i = inactive; u = inconclusive; x = no result given; + = active, no number. The list is not random: actives were taken first. Their share in the collection is about 1.5%.

SMILES | Myeloid diff 2 | NOD2-RIPK2 inh | TLR9-MyD88 block | TLR4 MyD88 comp
N#Cc1c(NC(=O)c2cccnc2)sc2c1CCC2 | + | -13 | 1 | -7
CC(=O)Nc1ccc(S(=O)(=O)NNC(=S)NCc2ccco2)cc1 | + | 9 | -5 | x
COC(=O)c1ccc2c(c1)C(=O)/C(=C/c1ccc(C)cc1)O2 | i | -1 | -7 | 5
CCOC(=O)C1Nc2ccccc2C2C(O)C(O)CC12 (stereo not given) | + | 10 | -6 | x
O=S(N1CCc2ccccc21)C12CC3CC(CC(C3)C1)C2 (stereo not given) | + | -3 | 5 | 5
CNc1ccc2c3c(cccc13)C(=O)N(C)C2=O | + | 13 | 10 | x
O=C(NCc1cccc(C(F)(F)F)c1)C1C(=O)Nc2ccccc2C(=O)N1C1CCCC1 (stereo not given) | i | 16 | x | x
CN(C)c1ccc(C=c2c3cc(O)ccc3n3c2cc(-c2ccccc2)[n+]3C)cc1 | + | -3 | -10 | x
CCOP(=O)(OCC)C(NC(=O)Nc1ccc(Cl)cc1)C(N)=O (stereo not given) | i | 5 | 7 | -1
Cc1ccc(NC(=O)c2ccc(-c3nn(C)c(=O)c4ccccc34)cc2)cc1 | + | -1 | -6 | -10
CCN(C(=O)CN1C(=O)NC2(CCC(C)CC2)C1=O)C1CCCCC1 (stereo not given) | i | 0 | -2 | x
COc1ccccc1C(=O)Nc1ccc2c(c1)nc1n2CCN(C2CCCCC2)C1 | + | 2 | 14 | x
COC1=CC(C)C2CC3OC(O)CC4C(C)=C(OC)C(=O)C(C2(C)C1=O)C34C (stereo not given) | i | -14 | x | x
CCCCCCCC(=O)NNC(=O)c1c(O)c2ccccc2n(CC)c1=O | + | 5 | 0 | 2
Cc1nnc(SC(C)C(=O)NCC2CCCO2)n1-c1ccccc1 (stereo not given) | i | -4 | -4 | -8
O=[N+]([O-])c1ccc(-c2cnc(SCc3ccccc3Cl)[nH]2)cc1 | i | 14 | 15 | 25*
COc1ccc(C2=Nn3c(nnc3C3CCCCC3)SC2)cc1OC | + | -2 | -14 | 0
N#Cc1cc2c(=O)n3ccccc3nc2n(-c2ccccc2Cl)c1=O | + | -63 | -110 | -75
COc1ccc(NC(=O)c2c(-c3ccccc3)noc2C)c(OC)c1 | i | -8 | 14 | 1
COc1ccc(-n2nc(C(=O)c3cccs3)cc(-c3nc4ccccc4[nH]3)c2=N)cc1 | + | 10 | 2 | 2
Cc1ccccc1C1C(C#N)=C2N=C(N)c3c(sc4c3CCCCC4)N2C2=C1C(=O)CC(C)(C)C2 (stereo not given) | + | 0 | 6 | 5
Cc1ccc(C(C)C)cc1-n1nnc(-c2cccc(Cc3ccc4ccccc4c3)c2)c1C(C)O (stereo not given) | i | -2 | -8 | x
Cc1cc(C)c(C(=O)/C=C/c2cccc3ccccc23)c(=O)[nH]1 | u | 7 | 15 | 1
COc1ccc(NC(=O)[C@@H]2CC=C[C@@H]3CCN(Cc4ccc(Cl)c(Cl)c4)C(=O)[C@@H]32)cc1 | i | 4 | -10 | x
Cc1cc(SCC(=O)Nc2cccc(S(=O)(=O)NC3=NCCCCC3)c2)c(C)cc1Br | + | 6 | 11 | -7
SMILES | Myeloid diff 2 | NOD2-RIPK2 inh | TLR9-MyD88 block | TLR4 MyD88 comp
Cn1nc(C(=O)Nc2cccc(S(N)(=O)=O)c2)c2ccccc2c1=O | i | -3 | 7 | x
Nc1c(C(=O)c2ccc(Cl)cc2)sc2nsc(SCCN3CCOCC3)c12 | + | -1 | -9 | x
COc1ccc([C@H]2N[C@]3(CCCN(Cc4ccc(C)cc4)C3=O)[C@H]3C(=O)N(Cc4ccccc4)C(=O)[C@@H]23)cc1 | i | -1 | 3 | x
N=C1c2ccccc2CN1NC(=O)CC12CC3CC(CC(C3)C1)C2 | + | -1 | -8 | -3
COc1ccc(-c2c(C(=O)c3ccccc3)[nH]c(N)c2C(N)=O)cc1OC | i | 6 | x | x
CC(C)CCC(O)(CCC(C)C)C(=O)NNc1ccccc1 | + | -1 | -16 | 4
O=C(Nc1nnc(Cc2c[nH]c3ccccc23)s1)c1ccc(Cl)cc1Cl | + | 0 | -4 | -5
COc1ccc(C(=O)C(=O)N2CCC(Cc3ccccc3)CC2)cc1OC | i | -11 | x | x
COc1ccc(OCCNC(=O)c2ccc3nc(C)c(N(C)Cc4ccc(NC(C)=O)cc4)n3c2)cc1 | i | -4 | x | x
Cc1ccc(-c2nc(NC(=O)CSc3nnc4scc(-c5ccccc5)n34)ns2)cc1 | + | 0 | -15 | x
O=C(NC1CCCC1)C1C(c2ccc(C(F)(F)F)cc2)=Nc2ccccc2N1C(=O)c1cc2ccccc2[nH]1 (stereo not given) | i | 1 | x | x
CC1(C(=O)Nc2cnc3ccccc3c2)CCN1Cc1cc2ccccc2o1 (stereo not given) | i | -9 | x | x
O=C(NCC(c1ccco1)N1CCCCC1)c1ccc(S(=O)(=O)Nc2ccccc2)cc1 (stereo not given) | i | -7 | 0 | x
CC(=O)C1=C(O)C(=O)N(CCCn2ccnc2)C1c1ccc(Br)cc1 (stereo not given) | + | -5 | -1 | -10
CCOC(=O)COn1c(=O)c(C)[n+]([O-])c2ccccc21 | i | 3 | -2 | -2
CN(C)c1ccc(/C=C/c2ccncc2)cc1 | + | 17 | 5 | 2
O=C(CCSc1ccc(Cl)cc1)N1CCN(c2ccc(O)cc2)CC1 | + | 1 | 5 | x
O=C(CCc1nnc(Cc2c[nH]c3ccccc23)o1)NCCC1CCCCO1 (stereo not given) | + | -6 | 9 | x
COc1ccc(C=NNC(=O)c2ccccc2NS(=O)(=O)c2cccs2)cc1O | i | -2 | -5 | x
CC(OC(=O)c1nn(C)c(=O)c2ccccc12)C(=O)Nc1ccc(S(N)(=O)=O)cc1 (stereo not given) | + | -14 | 0 | x
Cc1ccc(S(=O)(=O)Nc2ccc(N3CCN(C)CC3)nc2)cc1 | + | -17 | -15 | -14
CCOc1ccc(C2C(C#N)=C(N)SC(N)=C2C#N)cc1OCC | + | -8 | -4 | x
O=[N+]([O-])c1cccc(CON=Cc2ccccc2O)c1 | i | -1 | -6 | x
COc1cccc(-c2csc(N3CCN(C(=O)Nc4ccc(Cl)cc4)CC3)n2)c1 | i | 5 | -5 | 4
Cc1cccc(-n2ccc(=O)c(C(=O)Nc3ccc(S(=O)(=O)Nc4nccs4)cc3)n2)c1 | + | -10 | 1 | x
NS(=O)(=O)c1ccc(NC2(C(=O)O)CCCC2)cc1 | + | 4 | -14 | x
O=CNc1cc(-c2ccccc2Oc2ccccc2)cn2c(-c3ccc(F)cc3)cnc12 | i | 6 | x | x
Cn1nnnc1Sc1ncnc2scc(-c3cccc4c3sc3ccccc34)c12 | + | -6 | -7 | x
C=CCn1nnnc1SCC(=O)Nc1cccc(C(F)(F)F)c1 | + | -13 | 4 | x
C[C@H](c1ccccc1)N1C[C@H](COCc2ccccc2)Oc2cc(N3CCC[C@H]3C(N)=O)ccc2S1(=O)=O | i | -18 | x | x
